Laboratory results from PubChem BioAssay (Tox21).
Inconclusive results are not listed. The source made the active and inactive calls. Unless noted, calls follow the shape of the dose curve; as a rule, active = well fitted curve in the direction sought with a large enough effect in the repeat runs; inconclusive = weak or mixed curves; inactive = no such curve, though single readings can be large; an effect the other way counts as inactive or inconclusive.

Experiments:
[1] = A CellTox Green Cytotoxicity Assay to monitor cytotoxicity in HEK293 cells - 32 hour (AID 1224881); also: nearly all actives have a fitted effect of over 40% in size
Outline: (§1)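 Nonlytic real-time cytotoxicity: HEK293 + CellTox Green reagent plated, 5 h preincubation, pintool compound addition (23 nL in DMSO), 37 C for 40 h, fluorescence measured at successive time points.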

[2] = A CellTox Green Cytotoxicity Assay to monitor cytotoxicity in HepG2 cells - 0 hour (AID 1224882); also: nearly all actives have a fitted effect of over 35% in size
Outline: (§2)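 Read-out is fluorescence of a cyanine dye excluded from live cells that stains DNA of dead HepG2 cells, with signal proportional to cytotoxicity. Plates were read at 0, 8, 16, 24, 32 and 40 h after compound addition.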

[3] = A CellTox Green Cytotoxicity Assay to monitor cytotoxicity in HepG2 cells - 32 hour (AID 1224883); also: nearly all actives have a fitted effect of over 50% in size
Outline: as §2

[4] = qHTS RealTime-Glo MT Cell Viability Assay in HEK293 cells - 24 hour (AID 1224886); also: top concentration of the series differs between compounds; nearly all actives have a fitted effect of over 50% in size
Outline: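 Viability tracked continuously by luminescence as live cells reduce a prosubstrate for NanoLuc; HEK293 cells preincubated 5 h, compound-treated at 37 C, and read at 0, 8, 16, 24, 32 and 40 h.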

[5] = qHTS RealTime-Glo MT Cell Viability Assay in HEK293 cells - 8 hour (AID 1224887); also: top concentration of the series differs between compounds; nearly all actives have a fitted effect of over 50% in size
Outline: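 Cells were seeded together with NanoLuc luciferase and a prosubstrate that viable cells reduce to a luciferase substrate. After a 5 h incubation at 37 C/5% CO2, compounds were added and luminescence was measured repeatedly during 40 h of treatment.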

[6] = qHTS RealTime-Glo MT Cell Viability Assay in HepG2 cells - 0 hour (AID 1224889); also: nearly all actives have a fitted effect of over 50% in size
Outline: (§3)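 Viability was tracked continuously by NanoLuc luminescence from prosubstrate reduced by living HepG2 cells, at successive time points over 40 h of compound exposure. Cells with reagent were preincubated 5 h at 37 °C before compound addition.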

[7] = A CellTox Green Cytotoxicity Assay to monitor cytotoxicity in HepG2 cells - 8 hour (AID 1224890); also: nearly all actives have a fitted effect of over 45% in size
Outline: as §2

[8] = qHTS assay to identify small molecule antagonists of the estrogen receptor alpha (ER-alpha) signaling pathway using the BG1 cell line in the presence of 0.1 nM 17-beta-estradiol - cell viability counter screen (AID 1259241); also: nearly all actives have a fitted effect of over 40% in size
Outline: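 Live-cell protease activity (CellTiter-Fluor fluorescence, 30 min) was read in the same wells after VM7Luc4E2 cells had been exposed to compounds with 0.1 nM 17beta-estradiol for 22 hr at 37C.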

[9] = qHTS assay to identify small molecule antagonists of the androgen receptor (AR) signaling pathway using the MDA cell line in the presence of 0.5 nM R1881 - cell viability counter screen (AID 1259242); also: nearly all actives have a fitted effect of over 45% in size
Outline: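 Counter screen for cytotoxicity run in the same wells as the AR antagonist reporter screen: MDA-kb2 cells were treated 16 hr with test compounds and 0.5 nM R1881, then live-cell protease activity was measured by fluorescence.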

[10] = biological target: Estrogen receptor (Homo sapiens) (UniProt P03372); assay: qHTS assay to identify small molecule antagonists of the estrogen receptor alpha (ER-alpha) signaling pathway using the BG1 cell line in the presence of 0.1 nM 17-beta-estradiol (AID 1259244); also: nearly all actives have a fitted effect of over 50% in size
Sequence of Estrogen receptor (Homo sapiens) (P03372 whole entry, looked up): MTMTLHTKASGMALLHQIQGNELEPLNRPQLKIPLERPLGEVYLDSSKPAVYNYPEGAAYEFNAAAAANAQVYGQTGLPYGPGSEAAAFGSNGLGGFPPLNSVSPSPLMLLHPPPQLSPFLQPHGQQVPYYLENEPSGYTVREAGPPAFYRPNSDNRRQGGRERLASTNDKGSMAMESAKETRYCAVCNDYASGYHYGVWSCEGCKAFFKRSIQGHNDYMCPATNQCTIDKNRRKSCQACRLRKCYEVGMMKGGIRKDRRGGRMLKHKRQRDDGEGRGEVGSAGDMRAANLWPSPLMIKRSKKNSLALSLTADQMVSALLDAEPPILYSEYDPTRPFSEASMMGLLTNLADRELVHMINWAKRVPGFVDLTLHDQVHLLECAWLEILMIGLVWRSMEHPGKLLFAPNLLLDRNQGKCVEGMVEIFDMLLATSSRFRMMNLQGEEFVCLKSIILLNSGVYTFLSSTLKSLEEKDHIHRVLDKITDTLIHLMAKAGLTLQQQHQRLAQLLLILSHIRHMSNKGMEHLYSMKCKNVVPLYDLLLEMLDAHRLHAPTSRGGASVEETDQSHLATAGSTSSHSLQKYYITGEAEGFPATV
Outline: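 Cells: VM7Luc4E2, endogenous ER-alpha, 4x ERE-luc stable. Pre-culture 5 d, phenol red-free, charcoal-stripped FBS. Plated 24 h, compound + E2 0.1 nM final, 22 h 37C/5% CO2. Readout ONE-Glo luminescence.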

[11] = qHTS assay to identify small molecule phospholipidosis (PLD) inducers (AID 1259344; active = well fitted curve in the direction sought with a large enough effect; an effect the other way counts as inactive or inconclusive)
Outline: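 Fluorescent phospholipid staining (LipidTOX Red) measured by automated microscopy in fixed HepG2 cells after 24 h treatment; nuclei counterstained with Hoechst 33342; amiodarone as reference inducer.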

[12] = qHTS assay to identify small molecule HDAC inhibitors (AID 1259364); also: top concentration of the series differs between compounds; nearly all actives have a fitted effect of over 45% in size
Outline: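 Luminescence from a cell-permeant luminogenic class I/II HDAC substrate reports endogenous deacetylase activity in intact HCT-116 cells treated with compounds for 2 h.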

[13] = qHTS assay to identify small molecule HDAC inhibitors - cell viability counter screen (AID 1259365)
Outline: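 HCT-116 (wild type), 1,500 cells/well, overnight 37C/5% CO2; compound in DMSO 2hr; CellTiter-Glo 30min RT; luminescence read.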

[14] = qHTS assay to identify small molecule agonists of the sonic hedgehog signaling (Shh) pathway - cell viability counter screen (AID 1259366); also: nearly all actives have a fitted effect of over 50% in size
Outline: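 CellTiter-Fluor fluorescence read-out, 1 hr at 37C, added after 23hr compound exposure. Cells: 3T3 Gli1-Luc, an NIH/3T3 clone with stably integrated Gli1-Luc reporter, plated 4hr before compound.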

[15] = qHTS assay to identify small molecule antagonists of the sonic hedgehog signaling (Shh) pathway - cell viability counter screen (AID 1259367); also: nearly all actives have a fitted effect of over 55% in size
Outline: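 Using CellTiter-Fluor, viability of Gli1-Luc reporter 3T3 cells is read by fluorescence in the wells used for the Shh luciferase assay. Treatment lasts 23 hr with conditioned medium, then reagent 1 hr at 37C.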

[16] = qHTS assay to identify small molecule agonists of the sonic hedgehog signaling (Shh) pathway (AID 1259368; calls by dose curve;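 also: NIH/3T3-derived 3T3Gli1-Luc cells carrying a stable Gli1-driven firefly luciferase reporter; series mostly up to about 92 µM; nearly all actives have a fitted effect of over 15% in size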)
Outline: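 3T3Gli1-Luc (NIH/3T3 clone, stable Gli1-Luc); 4 hr pre-incubation, then cpd in DMSO 24 hr, 37 C/5% CO2; luciferase reagent 30 min RT; luminescence.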

[17] = A CellTox Green Cytotoxicity Assay to monitor cytotoxicity in HEK293 cells - 8 hour (AID 1224884); also: nearly all actives have a fitted effect of over 35% in size
Outline: as §1

[18] = qHTS RealTime-Glo MT Cell Viability Assay in HepG2 cells - 16 hour (AID 1224885); also: nearly all actives have a fitted effect of over 50% in size
Outline: as §3

[19] = A CellTox Green Cytotoxicity Assay to monitor cytotoxicity in HEK293 cells - 16 hour (AID 1224888); also: nearly all actives have a fitted effect of over 35% in size
Outline: as §1

[20] = biological target: Androgen receptor (Homo sapiens) (UniProt P10275); assay: qHTS assay to identify small molecule antagonists of the androgen receptor (AR) signaling pathway using the MDA cell line in the presence of 0.5 nM R1881 (AID 1259243); also: nearly all actives have a fitted effect of over 50% in size
Sequence of Androgen receptor (Homo sapiens) (P10275 whole entry, looked up): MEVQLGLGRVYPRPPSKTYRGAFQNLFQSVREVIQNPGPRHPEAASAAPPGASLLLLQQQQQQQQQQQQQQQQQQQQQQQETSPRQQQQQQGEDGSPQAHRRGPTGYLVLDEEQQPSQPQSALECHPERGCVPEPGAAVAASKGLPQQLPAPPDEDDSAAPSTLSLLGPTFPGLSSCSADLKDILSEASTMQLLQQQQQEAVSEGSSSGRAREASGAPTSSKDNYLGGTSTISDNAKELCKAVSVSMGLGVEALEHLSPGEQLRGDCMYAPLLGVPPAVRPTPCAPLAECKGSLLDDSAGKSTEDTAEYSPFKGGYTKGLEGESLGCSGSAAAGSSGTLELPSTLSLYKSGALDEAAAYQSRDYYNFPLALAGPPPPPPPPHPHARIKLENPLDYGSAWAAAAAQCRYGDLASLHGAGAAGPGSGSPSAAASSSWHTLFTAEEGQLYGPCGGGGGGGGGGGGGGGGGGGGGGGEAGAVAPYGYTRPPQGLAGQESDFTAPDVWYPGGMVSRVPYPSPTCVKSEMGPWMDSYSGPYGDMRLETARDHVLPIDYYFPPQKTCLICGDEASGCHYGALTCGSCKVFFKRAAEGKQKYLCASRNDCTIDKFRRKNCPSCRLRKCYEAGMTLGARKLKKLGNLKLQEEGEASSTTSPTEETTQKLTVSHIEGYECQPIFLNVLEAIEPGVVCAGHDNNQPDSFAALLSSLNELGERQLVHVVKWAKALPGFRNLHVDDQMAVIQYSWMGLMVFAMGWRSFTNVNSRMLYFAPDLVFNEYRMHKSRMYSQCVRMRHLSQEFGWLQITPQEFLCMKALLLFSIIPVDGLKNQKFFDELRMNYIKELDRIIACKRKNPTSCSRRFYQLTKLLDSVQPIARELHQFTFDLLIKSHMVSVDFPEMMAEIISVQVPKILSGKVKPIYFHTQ
Outline: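 Luciferase luminescence is the read-out: compounds are tested for suppressing 0.5 nM R1881-driven MMTV reporter activity in MDA-kb2 cells after 16 hr at 37C.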
% is scaled to controls: 0 for no effect and ±100 for the full control effect.

CCN(CCO)CCn1c(Cc2ccccc2)nc2c1c(=O)n(C)c(=O)n2C
inactive: Potency [1] | outcome [2] | Potency [3] | Potency [4] | Potency [5] | outcome [6] | Potency [7] | outcome [8] | Potency [9] | Potency [10] | PLD induction [11] -2.9% [at 7.66 µM] | Potency [12] | outcome [13] | Potency [14] | Potency [15] | outcome [16]

ClCCCCl
inactive: Potency [1] | Potency [3] | Potency [17] | Potency [18] | Potency [4] | Potency [5] | Potency [19] | outcome [6] | Potency [7] | outcome [8] | Potency [9] | Potency [12] | outcome [13] | Potency [14] | Potency [15] | outcome [16]

CC(C)C(C)(N)C#N (centres undefined)
inactive: Potency [1] | Potency [3] | Potency [17] | Potency [18] | Potency [4] | Potency [5] | Potency [19] | outcome [6] | Potency [7] | outcome [8] | Potency [9] | outcome [13] | Potency [14] | Potency [15] | outcome [16]

O=c1[nH]oc2c1CCNC2
inactive: Potency [1] | outcome [2] | Potency [17] | Potency [4] | Potency [5] | Potency [19] | outcome [6] | Potency [7] | outcome [8] | Potency [9] | Potency [10] | Potency [12] | outcome [13] | Potency [14] | Potency [15] | outcome [16]

O=CCCl
inactive: Potency [1] | outcome [2] | Potency [3] | Potency [4] | Potency [5] | outcome [6] | Potency [7] | outcome [8] | Potency [9] | Potency [10] | Potency [12] | outcome [13] | Potency [14] | Potency [15] | outcome [16]

N[C@@H]1C[C@H]1c1ccccc1
inactive: Potency [1] | outcome [2] | Potency [3] | Potency [18] | Potency [4] | Potency [5] | outcome [6] | Potency [7] | outcome [8] | Potency [9] | Potency [20] | Potency [10] | Potency [12] | outcome [13] | Potency [14] | Potency [15] | outcome [16]

O=P(O)(O)CN(CP(=O)(O)O)CP(=O)(O)O
inactive: cytotoxicity increase [1] 21.6% [at 15.8 µM] | outcome [2] | Potency [3] | activity change [19] 27.1% [at 15.8 µM, stronger effect = higher value] | outcome [6] | Potency [7] | outcome [8] | Potency [9] | Potency [10] | Potency [12] | outcome [13] | Potency [14] | Potency [15] | outcome [16]

O=P(O)(O)c1ccccc1
inactive: Potency [1] | Potency [3] | Potency [17] | Potency [18] | Potency [4] | Potency [5] | Potency [19] | outcome [6] | Potency [7] | outcome [8] | Potency [9] | Potency [10] | Potency [12] | outcome [13] | Potency [14] | Potency [15] | outcome [16]

C[C@H](CN1CCOCC1)C(C(=O)N1CCCC1)(c1ccccc1)c1ccccc1
inactive: Potency [1] | outcome [2] | Potency [18] | Potency [5] | Potency [19] | outcome [6] | Potency [7] | outcome [8] | Potency [9] | Potency [10] | Potency [12] | outcome [13] | outcome [16]
